GALK inh = blocks human galactokinase activity. AID 1868. Potency, µM (doses to about 57.5 µM), for the others: at the highest dose activity change, negative = inhibition, most hits filed as inhibitors. P51570. Purified GALK, Kinase-Glo residual ATP luminescence. hit rate 0.007% among 270,000; further: on the % scale 0 is the no-effect control and ±100 the full control effect
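Kinase-Glo Plus luminescence measured ATP left after a 1 h room-temperature reaction. The reaction used 5 nM GALK, 100 uM galactose and 35 uM ATP at pH 8.0 (20 mM HEPES, 5 mM MgCl2, 60 mM NaCl, 1 mM DTT, 0.01% BSA).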
A549 tox = counter-screen for Nrf2 inhibitors: cytotoxicity in A549 cells; A549 ARE-Fluc cells, CellTiter-Fluor viability, 18-24 h; Potency, µM (top dose mostly 46 µM), for the others: at the highest dose activity change, negative = cytotoxicity, usual class: inhibitors; hit rate 0.16% among 390,000; further: on the % scale 0 is the no-effect control and ±100 the full control effect
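A549 ARE-Fluc cells in 5% FBS OPTI-MEM, 5000 cells/well, rested 2 h then exposed to compounds in concentration-response for 18-24 h at 37 °C. Viability by CellTiter-Fluor fluorescence (Ex 405/Em 525) after 30 min; luciferase luminescence (BugLite, 15 min, RT) read afterwards.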
Nrf2 activator = activators of Nrf2 (ARE) signaling. Potency, µM (highest dose often 46.1 µM), without a hit: at the highest dose activation, hits mostly activators. AREc32 ARE-luciferase reporter (MCF7-derived line), luminescence, 24 h. AID 624171. hit rate 0.31% among 410,000; further: % of control where 0% means no effect; nearly all actives have a fitted effect of over 65% in size
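Reporter line AREc32 (ARE-Fluc), seeded overnight in OPTI-MEM with 5% FBS; compound pin-transferred, 24 hr at 37 deg C, 5% CO2; luminescent read-out.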
TrxR1 substrate = substrates of rat thioredoxin reductase 1. purified TrxR1 substrate turnover, NADPH consumption readout. O89049. hit rate 0.01% among 390,000. Potency, µM (doses to about 114 µM), for the others: at the highest dose activity change, negative = substrate turnover; further: on the % scale 0 is the no-effect control and ±100 the full control effect; nearly all actives have a fitted effect of over 50% in size
Target sequence (O89049 whole entry, looked up): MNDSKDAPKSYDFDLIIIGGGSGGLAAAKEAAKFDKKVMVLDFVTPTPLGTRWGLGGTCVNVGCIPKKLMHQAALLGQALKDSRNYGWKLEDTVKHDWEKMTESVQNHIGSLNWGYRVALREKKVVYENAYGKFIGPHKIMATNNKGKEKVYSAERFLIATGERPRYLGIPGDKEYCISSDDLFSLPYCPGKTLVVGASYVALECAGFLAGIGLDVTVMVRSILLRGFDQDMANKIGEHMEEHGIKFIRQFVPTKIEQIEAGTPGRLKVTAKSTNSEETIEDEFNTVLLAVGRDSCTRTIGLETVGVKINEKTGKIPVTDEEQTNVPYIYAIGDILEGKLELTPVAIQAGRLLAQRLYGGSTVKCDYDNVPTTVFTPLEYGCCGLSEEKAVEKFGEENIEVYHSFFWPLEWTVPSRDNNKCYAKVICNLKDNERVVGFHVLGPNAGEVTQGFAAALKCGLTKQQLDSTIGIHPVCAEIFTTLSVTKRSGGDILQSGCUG
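Rat TrxR1, dispensed at 90 nM, was prereduced with 400 uM NADPH (final) for 5 min at ~22 deg C, then incubated with compound 15 min before 400 uM selenite. A first-read NADPH fluorescence drop versus no-compound background flagged substrates.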
rTrxR1 inhibitor = blocks rat thioredoxin reductase 1. recombinant rTrxR1, NADPH fluorescence consumption, selenite substrate. Potency, µM (titrated, usually from 114 µM), without a hit: at the top dose activity change, negative = inhibition, usual class: inhibitors. hit rate 1% among 390,000. AID 588453; further: on the % scale 0 is the no-effect control and ±100 the full control effect; nearly all actives have a fitted effect of over 65% in size
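Rat TrxR1 (90 nM in the dispensed reagent) was pre-reduced with 400 uM NADPH for 5 min at room temperature, then incubated with compound for 15 min. After 400 uM selenite was added, NADPH fluorescence (Ex 340/Em 450 nm) was followed for 8 min.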
Nrf2 inh = blocks Nrf2 signaling | A549 ARE-Fluc reporter, luciferase luminescence, 18-24 h | Potency, µM (doses to about 46 µM), inactives show at the highest dose activity change, negative = inhibition, most hits filed as inhibitors | hit rate 2.1% among 360,000; further: on the % scale 0 is the no-effect control and ±100 the full control effect; nearly all actives have a fitted effect of over 60% in size
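Nrf2 activity is the BugLite luminescence, read 15 min after reagent at room temperature, following CellTiter-Fluor cytotoxicity readout (30 min, 37C). Compound titrations were applied for 18-24 h to 5000 A549 ARE_Fluc cells/well in 5% FBS OPTI-MEM.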
Starred values were filed as active, the others as inactive; ? = inconclusive; nt = no result given; ! = a repeat was not active; [ ] = another dose, or the depositor's remark. In the library only some 3% were active in any assay of this set; here they are far more common. The call rests on the fitted dose curve; in most records, active means well fitted curve in the direction sought with a large enough effect; inconclusive means small, poorly fitted or top-dose-only effect, or another doubt; inactive means no such curve, though single readings can be large; an effect the other way counts as inactive or inconclusive. Potency means the concentration at half of the fitted maximal effect.

SMILES	GALK inh	A549 tox	Nrf2 activator	TrxR1 substrate	rTrxR1 inhibitor	Nrf2 inh
Cc1cc(C)c(NS(=O)(=O)c2ccc3c(c2)NC(=O)CC(=O)N3)c(C)c1	1%	6%	0%	-7%	-9%	-16%
Cc1ccc(CNc2ccc(-c3nc(-c4ccco4)no3)cc2[N+](=O)[O-])cc1	nt	0%	0%	-1%	-17%	?
N#C/C(=N/Nc1ccc([N+](=O)[O-])cc1)C(=N)N1CCCCC1	0%	?	2%	-23%	-14%	?
COc1cc(NC(=O)Cn2nc(C(F)(F)F)c3c2CCC3)cc(OC)c1OC	nt	-12%	6%	-7%	7%	?
O=C(O)c1cccc(S(=O)(=O)N2CCN(S(=O)(=O)c3ccc4c(c3)OCCO4)CC2)c1	nt	-3%	nt	nt	nt	3%
CCc1nnc(NC(=O)c2ccc(S(=O)(=O)N3CCCC(C)C3)cc2)o1 (configuration not stated)	-6%	-16%	-1%	-2%	26%	?
CCOc1cc(-c2ccc(OC(=O)c3ccc(OC)cc3)c(OC)c2)cc(=O)c2c(C)oc(C)c12	nt	-16%	?	-3%	35µM*	-28%
O=C(/C=C/c1ccco1)Nc1ccc2nn(-c3ccccc3)nc2c1	0%	?	?	-5%	56µM*	-25%
CN(C)c1ccc(/C=C/c2ccnc3ccc(I)cc23)cc1	nt	nt	nt	-10%	-18%	nt
O=C(Nc1ccccc1Cl)c1cc2ccccc2o/c1=N\O	2%	-5%	1.3µM*	-14%	-7%	?
O=C(O)c1cccc(Cn2c(Cl)c(/C=N/NC(=O)c3ccco3)sc2=O)c1	-6%	5%	9%	-19%	79µM*	11%
COc1ccc(C(=O)CN2CCN(c3ccc(Cl)cc3)CC2)cc1OC	nt	-1%	2%	7%	-17%	?
NS(=O)(=O)c1ccc(CCNC(=O)CN2CCN(c3ccc(F)cc3)CC2)cc1	-4%	-11%	0%	-2%	5%	16µM*
CCN(Cc1ccc(OC)c(F)c1)C(=O)CCl	8%	-2%	?	3%	25µM*	-8%
Cc1ccc(/C=C2/C(=O)N(c3ccccc3)C(=S)N2C)o1	0%	-5%	3%[9.22 µM]	-12%	20µM*	2%
Cc1ccccc1NC(=O)CCN1C(=O)c2ccccc2Sc2ncccc21	nt	3%	0%	-1%	?	22%
CC[n+]1ccc(/C=C/c2ccc(N(C)C)cc2)c2ccccc21	14%	9.2µM*	-1%	-5%	-11%	3.7µM*
CNc1ncnc(Sc2nc(N)nc3nc[nH]c23)c1[N+](=O)[O-]	nt	?	9%	13%[57.1 µM]	1.3µM*	?
O=C(C1CCCN(S(=O)(=O)c2cccs2)C1)N1CCN(c2cccc(Cl)c2)CC1 (configuration not stated)	nt	0%	4%	-7%	12%	?
CCCCN1CC(=O)N2[C@H]3c4cc(C)ccc4OC[C@@H]3[C@H](C(=O)OCC)[C@]2(C)C1=O	nt	0%	0%	-3%	0%	1%
OCCn1c(CSc2nnc(-c3ccco3)n2-c2ccccc2)nc2ccc(Cl)cc21	-3%	-4%	0%	6%	20µM*	-22%
O=C(O)c1ccc(COc2ccc3ccccc3c2/C=C2/NC(=O)N(Cc3ccc(F)cc3)C2=O)cc1	-3%	-27%	5%	4%[57.1 µM]	12%[57.1 µM]	21µM*
CC(=O)N1c2ccc(S(=O)(=O)NCCC(=O)Nc3ccc(Cl)cc3)cc2CC1C (configuration not stated)	nt	nt	2%	nt	nt	nt
c1ccc(-c2oc3ncnc(NCCCN4CCOCC4)c3c2-c2ccccc2)cc1	1%	0%	2%	65%	?	-9%
Cc1cc2c(s1)c1cnn(Cc3cc(F)c(F)c(F)c3)c(=O)c1n2C	nt	-13%	nt	nt	nt	12%
SMILES	GALK inh	A549 tox	Nrf2 activator	TrxR1 substrate	rTrxR1 inhibitor	Nrf2 inh
CC(=O)c1cc(-c2ccc(F)cc2)n(CCC(=O)NCc2ccccc2C)c1C	nt	-1%	8%	-3%	13%	-15%
Cc1ccc(C(=O)Nc2ccc(N3CCN(C(=O)c4cccs4)CC3)cc2)c(Cl)c1	0%	-12%	0%	5%	13%	23µM*
C[C@H]1CC2C3CCC4=CC(=O)C=C[C@]4(C)[C@@]3(Cl)[C@@H](O)C[C@]2(C)[C@@]1(O)C(=O)CO (some centres not stated)	nt	nt	nt	5%[57.1 µM]	12%[57.1 µM]	nt
CCN(CC)S(=O)(=O)c1cc(NC(=O)C(C)N(C)CC(=O)Nc2c(C)cccc2C)ccc1C (configuration not stated)	2%	?	3%	-5%	16%	16µM*
CN1CCN(c2ccc(-c3ccc4ccccc4n3)cc2)CC1	10%	7%	-2%	3%[57.1 µM]	11%[57.1 µM]	10µM*
COC(=O)CCC/C=C1/SCC(NC(=O)c2ccccc2)C1NC(C)=O (configuration not stated)	6%	0%	-1%	0%	20%	0%
Cc1ccccc1CN1C(=O)c2ccccc2S(=O)c2ccc(C(=O)NCc3ccc(Cl)cc3)cc21 (configuration not stated)	nt	2%	0%	-7%[57.1 µM]	9%[57.1 µM]	nt
O=C(Nc1ccccc1F)c1ccc(Cn2nc(N3CCN(c4ccccc4)CC3)ccc2=O)o1	nt	-20%	-1%	-4%[57.1 µM]	5%[57.1 µM]	21µM*
O=C(CCl)N(C/C=C/c1ccccc1)c1ccc2c(c1)OCCO2	1%	-2%	?	1%[57.1 µM]	7.9µM*	?
COc1cc(OC)c(NC(=O)c2noc3c2CSc2ccccc2-3)cc1Cl	nt	18%	6%	-6%	7.1µM*	-13%
O=S(=O)(c1ccc(Cl)s1)N1CCN(C/C=C/c2ccccc2)CC1	2%	-4%	3%	-4%	18%	10µM*
COC(=O)c1cc(C#N)c(=O)[nH]c1C	-1%	-3%	0%	0%	0%	-6%
COC(=O)N/N=C(C)\C=C\c1ccco1	3%	8%	10%	-12%	40µM*	13%
O=C(CN1CC(=O)Oc2ccccc21)OCC(=O)c1ccc(F)cc1	11%	?	?	7%[57.1 µM]	-83%	-5%
Cc1ccc(NS(=O)(=O)c2ccc(C(=O)N3CCN(S(=O)(=O)c4ccccc4)CC3)cc2)cc1	nt	-25%	1%	-1%	9%	21µM*
Cc1cccc(NC(=O)CSc2nc3ccc(NC(=O)c4ccccc4)cc3s2)c1	nt	-13%	1%	12%	28%	-17%
COCCn1c(C)cc(O)c(C(c2ccccc2Cl)N2CCN(c3ccccc3)CC2)c1=O (configuration not stated)	nt	6%	0%	1%[57.1 µM]	?	nt
Cc1cc(C)cc(-n2ncc3c2CCCC3NC(=O)c2cc(C)n(C)n2)c1 (configuration not stated)	0%	4%	1%	6%	4%	-13%
Cc1cccnc1NC(=O)c1ccc([N+](=O)[O-])o1	2%	-8%	22µM*	5%[57.1 µM]	-75%	?
O=[N+]([O-])c1cc(S(=O)(=O)N2CCCCCC2)ccc1F	-6%	1%	3%[9.22 µM]	-6%	32µM*	-16%

Assay outcomes: PubChem BioAssay, National Center for Advancing Translational Sciences (NCATS)
